Test results published in PubChem BioAssay (NCATS).
Results filed as inconclusive are left out. Calls of active or inactive are those of the source. The call rests on the fitted dose curve; in most records, active means well fitted curve in the direction sought with a large enough effect; inconclusive means small, poorly fitted or top-dose-only effect, or another doubt; inactive means no such curve, though single readings can be large; an effect the other way counts as inactive or inconclusive.

Assays:
[1] = Quantitative High-Throughput drug screen in 47 multiple myeloma cell lines against the NCATS MIPE library collection: INA6_PLB cell viability assay (AID 1918965; further: nearly all actives have a fitted effect of over 55% in size)
How it was run: (§1)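 Steps: seed 500 cells per well; pin-transfer MIPE 4.0 library; incubate 48 h at 37C, 5% CO2, humidified; add CellTiter-Glo, 5 min room temperature; read luminescence.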

[2] = Quantitative High-Throughput drug screen in 47 multiple myeloma cell lines against the NCATS MIPE library collection: JJN3_DSMZ cell viability assay (AID 1918966; further: nearly all actives have a fitted effect of over 50% in size)
How it was run: (§2)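 We plated 500 myeloma cells per well, pinned in MIPE 4.0 compounds, and incubated for 48 hours at 37C. ATP was then quantified with CellTiter-Glo, with DMSO and media-only wells defining 100% and 0%.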

[3] = Quantitative High-Throughput drug screen in 47 multiple myeloma cell lines against the NCATS MIPE library collection: Karpas25_ECACC cell viability assay (AID 1918968; further: nearly all actives have a fitted effect of over 35% in size)
How it was run: as §2

[4] = Quantitative High-Throughput drug screen in 47 multiple myeloma cell lines against the NCATS MIPE library collection: KMS27_JCRB cell viability assay (AID 1918970); details: KMS27 myeloma cells, CellTiter-Glo ATP viability, 48 h; viability (% of DMSO): at 45.8 µM (top of the series); further: nearly all actives have a fitted effect of over 30% in size
How it was run: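 Each line is seeded at 500 cells per well and treated with library compounds for 48 hours under 37 °C, 5% CO2. CellTiter-Glo is then added for 5 min at room temperature before median relative luminescence is recorded.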

[5] = Quantitative High-Throughput drug screen in 47 multiple myeloma cell lines against the NCATS MIPE library collection: KMS12BM_JCRB cell viability assay (AID 1918971); further: nearly all actives have a fitted effect of over 35% in size
How it was run: (§3)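 Approved and investigational drugs from MIPE 4.0 were added by pin tool to 500 cells per well. After 48 hours at 37C, ATP-based CellTiter-Glo luminescence indicated remaining viability.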

[6] = Quantitative High-Throughput drug screen in 47 multiple myeloma cell lines against the NCATS MIPE library collection: KMS12PE_JCRB cell viability assay (AID 1918972); further: nearly all actives have a fitted effect of over 30% in size
How it was run: as §1

[7] = Quantitative High-Throughput drug screen in 47 multiple myeloma cell lines against the NCATS MIPE library collection: KMS26_JCRB cell viability assay (AID 1918975); further: nearly all actives have a fitted effect of over 45% in size
How it was run: as §3

[8] = Quantitative High-Throughput drug screen in 47 multiple myeloma cell lines against the NCATS MIPE library collection: MMM1_PLB cell viability assay (AID 1918976); further: nearly all actives have a fitted effect of over 35% in size
How it was run: (§4)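 Inhibition of viability over 48 h was scored by ATP content (CellTiter-Glo) in 500-cell wells. Zero and full viability were defined by media-only and DMSO-only wells.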

[9] = Quantitative High-Throughput drug screen in 47 multiple myeloma cell lines against the NCATS MIPE library collection: MOLP8_DSMZ cell viability assay (AID 1918977); further: nearly all actives have a fitted effect of over 45% in size
How it was run: as §4

[10] = Quantitative High-Throughput drug screen in 47 multiple myeloma cell lines against the NCATS MIPE library collection: NCIH929_DSMZ cell viability assay (AID 1918978); further: nearly all actives have a fitted effect of over 35% in size
How it was run: as §4

[11] = Quantitative High-Throughput drug screen in 47 multiple myeloma cell lines against the NCATS MIPE library collection: OCIMY1_PLB cell viability assay (AID 1918979); further: nearly all actives have a fitted effect of over 35% in size
How it was run: as §4

[12] = Quantitative High-Throughput drug screen in 47 multiple myeloma cell lines against the NCATS MIPE library collection: MM1R_ATCC cell viability assay (AID 1918981); further: nearly all actives have a fitted effect of over 35% in size
How it was run: as §4

[13] = Quantitative High-Throughput drug screen in 47 multiple myeloma cell lines against the NCATS MIPE library collection: LP1_DSMZ cell viability assay (AID 1918982); further: nearly all actives have a fitted effect of over 35% in size
How it was run: as §4

[14] = Quantitative High-Throughput drug screen in 47 multiple myeloma cell lines against the NCATS MIPE library collection: L363_DSMZ cell viability assay (AID 1918984); details: L363 myeloma viability, CellTiter-Glo ATP luminescence, 48 h; viability (% of control): at 45.8 µM (top of the series); further: nearly all actives have a fitted effect of over 40% in size
How it was run: as §4

[15] = Quantitative High-Throughput drug screen in 47 multiple myeloma cell lines against the NCATS MIPE library collection: MM1S_ATCC cell viability assay (AID 1918980); further: nearly all actives have a fitted effect of over 45% in size
How it was run: as §4

[16] = Quantitative High-Throughput drug screen in 47 multiple myeloma cell lines against the NCATS MIPE library collection: KMS28PE_JCRB cell viability assay (AID 1918983); further: nearly all actives have a fitted effect of over 35% in size
How it was run: as §4

[17] = Quantitative High-Throughput drug screen in 47 multiple myeloma cell lines against the NCATS MIPE library collection: KMS34_JCRB cell viability assay (AID 1918985); further: nearly all actives have a fitted effect of over 40% in size
How it was run: as §4

[18] = Quantitative High-Throughput drug screen in 47 multiple myeloma cell lines against the NCATS MIPE library collection: H1112_PLB cell viability assay (AID 1918967; further: nearly all actives have a fitted effect of over 30% in size)
How it was run: as §2

[19] = Quantitative High-Throughput drug screen in 47 multiple myeloma cell lines against the NCATS MIPE library collection: KMS21BM_JCRB cell viability assay (AID 1918974); details: ATP luminescence, 48 h; viability: at 45.8 µM (top of the series)
How it was run: as §2

[20] = Quantitative High-Throughput drug screen in 47 multiple myeloma cell lines against the NCATS MIPE library collection: KMS20_JCRB cell viability assay (AID 1918973); further: nearly all actives have a fitted effect of over 45% in size
How it was run: as §2
Potency means the concentration at half of the fitted maximal effect.

Compound | Potency [1] | Potency [2] | Potency [3] | Potency [4] | Potency [5] | Potency [6] | Potency [7] | Potency [8] | Potency [9] | Potency [10] | Potency [11] | Potency [12] | Potency [13] | Potency [14] | Potency [15] | Potency [16] | Potency [17] | Potency [18] | Potency [19] | Potency [20]
Cc1cccc(Nc2nc(N[C@@H]3CCCC[C@H]3N)ncc2C(N)=O)c1 | 1.48 µM (active) | 16.6 µM (active) | 10.5 µM (active) | 23.5 µM (active) | 14.8 µM (active) | 16.6 µM (active) | 20.9 µM (active) | 20.9 µM (active) | 14.8 µM (active) | 6.62 µM (active) | 26.4 µM (active) | 26.4 µM (active) | 18.7 µM (active) | 16.6 µM (active) |  |  |  |  |  | 
O=C1C(c2c(O)[nH]c3ccccc23)=Nc2ccccc21 | inactive | 6.62 µM (active) | 6.62 µM (active) | inactive | 5.9 µM (active) |  | 2.96 µM (active) | 2.09 µM (active) |  |  | inactive | 1.48 µM (active) |  | inactive | 0.118 µM (active) | 9.35 µM (active) | 7.43 µM (active) |  |  | 
COc1ccc(Cn2ccc3ccc(C(=O)NO)cc32)cc1 | 13.2 µM (active) | 11.8 µM (active) | 16.6 µM (active) |  |  | 16.6 µM (active) |  |  |  | 18.7 µM (active) |  |  | 16.6 µM (active) |  |  | inactive |  | inactive | 5.9 µM (active) | 
Cc1cnc(Nc2cccc(CN3CCOCC3)c2)nc1Nc1cccc(S(=O)(=O)NC(C)(C)C)c1 | 0.469 µM (active) | 5.9 µM (active) | 3.72 µM (active) |  | 5.26 µM (active) |  | 18.7 µM (active) | 18.7 µM (active) | 2.96 µM (active) | 1.87 µM (active) |  | 10.5 µM (active) | 14.8 µM (active) | 5.26 µM (active) |  | 14.8 µM (active) | 3.32 µM (active) | 13.2 µM (active) | 0.833 µM (active) | 2.96 µM (active)
C[C@@H](N)c1ccc(C(=O)Nc2ccnc3[nH]ccc23)cc1 | 20.9 µM (active) | 20.9 µM (active) |  |  |  |  |  |  | 16.6 µM (active) |  |  |  |  | 20.9 µM (active) | 18.7 µM (active) |  | 20.9 µM (active) | 23.5 µM (active) |  | 18.7 µM (active)
CN1CCC(COc2cnc(-c3cccc(Cn4nc(-c5cccc(C#N)c5)ccc4=O)c3)nc2)CC1 | 0.418 µM (active) | 0.0332 µM (active) | 0.0743 µM (active) |  | 13.2 µM (active) |  | 0.235 µM (active) |  | inactive | 0.0526 µM (active) | inactive |  | 18.7 µM (active) |  | 0.0743 µM (active) | inactive |  | 0.118 µM (active) |  | 
CCc1cccc(CC)c1NC(=O)N1Cc2[nH]nc(NC(=O)c3ccc(N4CCN(C)CC4)cc3)c2C1 | 4.69 µM (active) | 1.66 µM (active) | 13.2 µM (active) |  | 18.7 µM (active) |  |  | inactive | 16.6 µM (active) | 16.6 µM (active) |  | 14.8 µM (active) |  |  |  | 14.8 µM (active) |  | 20.9 µM (active) | 3.72 µM (active) | 
COc1cc2nccc(Oc3ccc(NC(=O)Nc4cc(C)on4)c(Cl)c3)c2cc1OC | 23.5 µM (active) | 26.4 µM (active) | 20.9 µM (active) | inactive | 23.5 µM (active) |  | 16.6 µM (active) | 23.5 µM (active) |  |  |  |  |  |  | 6.62 µM (active) |  | 4.18 µM (active) |  |  | 
Cc1cnc(-c2cc(N3CCN(C(=O)CCS(C)(=O)=O)CC3)ncc2Cl)c(C)c1 | 18.7 µM (active) | inactive |  |  |  |  |  |  |  |  |  | 18.7 µM (active) | inactive |  |  | inactive | inactive | inactive |  | 
CCNC(=O)[C@H]1O[C@@H](n2cnc3c(N)nc(NCCc4ccc(CCC(=O)O)cc4)nc32)[C@H](O)[C@H]1O | 0.209 µM (active) | 0.059 µM (active) | 0.105 µM (active) |  | 3.32 µM (active) | 0.132 µM (active) |  |  |  | 0.332 µM (active) | inactive | 0.0526 µM (active) |  |  | 0.332 µM (active) |  |  | inactive |  | 
Clc1ccc(C2(c3ccc(-c4cn[nH]c4)cc3)CCNCC2)cc1 | 5.9 µM (active) | 20.9 µM (active) | 3.72 µM (active) |  | 23.5 µM (active) | 23.5 µM (active) | 20.9 µM (active) | 1.48 µM (active) | 20.9 µM (active) | 2.96 µM (active) | 23.5 µM (active) | 10.5 µM (active) | 23.5 µM (active) | 2.35 µM (active) | 14.8 µM (active) | 14.8 µM (active) |  | 16.6 µM (active) |  | 
CSc1cccc(Nc2ncc3cc(-c4c(Cl)cccc4Cl)c(=O)n(C)c3n2)c1 | 0.059 µM (active) | 3.32 µM (active) |  | 0.0662 µM (active) | 1.32 µM (active) |  | 9.35 µM (active) |  | 0.833 µM (active) |  |  |  |  |  |  | 2.35 µM (active) | 1.48 µM (active) | inactive | 0.0209 µM (active) | 0.0105 µM (active)
NCC1CCC(C(=O)O)CC1 (stereo not drawn) | inactive |  | inactive | inactive | inactive | inactive | inactive |  |  | inactive |  | inactive |  | inactive |  | inactive | inactive | inactive |  | 
